# Measurements from PubChem BioAssay (EPA / NIEHS).
# The source made the active and inactive calls. How the source made its calls: active means hit-call score of the fitted dose curve at least 0.9, where 1 is the maximum; inactive means score below 0.9.
# Read-out: Human Leukocyte Antigen - DR isotype (HLADR), HLA-DRA (gene 3122)
# Assay: BSK_BE3C_HLADR: BioMAP Diversity Plus: BE3C Assay for Human Leukocyte Antigen - DR isotype (HLADR) Biomarker Activity (AID 2283032)
# Conditions: primary human bronchial epithelial cells; actives raise or lower the signal
# Method: BSK_BE3C is a cell-based, multiplexed-readout assay that uses bronchial epithelial cell, a human lung primary cell, with measurements taken at 24 hours after chemical dosing in a 96-well plate.BSK_BE3C_HLADR is an assay component measured in the BSK_BE3C assay. It measures HLA-DR antibody related to regulation of gene expression using ELISA technology.Data from the assay component BSK_BE3C_HLADR was analyzed into 1 assay endpoint. This assay endpoint, BSK_BE3C_HLADR, was analyzed with bidirectional fitting relative to DMSO as the negative control and baseline of activity. Using a type of binding reporter, gain or loss-of-signal activity can be used to understand changes in the signaling as they relate to the gene HLA-DRA. Furthermore, this assay endpoint can be referred to as a primary readout, because this assay has produced multiple assay endpoints where this one serves a signaling function. To generalize the intended target to other relatable targets, this assay endpoint is annotated to the cell adhesion molecules intended target family, where the subfamily is MHC Class II.
# The levels of cell surface (or secreted, indicated by the prefix "s") biomarker endpoints were measured by ELISA. Overt cytotoxicity to cells in confluent adherent cultures (all systems other than the BT system) was assessed by measuring total protein levels using sulforhodamine B (SRB) staining in parallel cultures at the time of biomarker measurements, indicated as SRB endpoints. For proliferation assays for adherent cell types, individual cell types are cultured at sub-confluence and relative cell numbers quantified by SRB staining at time points optimized for each system (48 h: 3C and CASM3C systems; 72 h: BT and HDF3CGF systems; 96 h: SAg system). SRB was performed by staining cells with 0.1% SRB after fixation with 10% TCA and reading wells at 560 nm.Viability and proliferation of PBMC (T cells) was quantified by Alamar Blue reduction for the SAg and BT systems. For PBMC viability (referred to as PBMC Cytotoxicity within the assay endpoint names), cells were plated (75,000/well in a 96-well plate) and then chemical samples added for 1 h before addition of activators, SEB and TSST-1 (20 ng/mL final concentration each). Cells were incubated for 90 h. Then, Alamar Blue (20 uL/well) (Invitrogen, Cat DAL1100) was added for 6 h, and the plates were read with a fluorescence microplate reader at 546/580 nm (excitation/emission). For PBMC proliferation, cells were plated and activated as above but incubated for only 16 h prior to addition of Alamar Blue. Plates were read after 6 h.
SMILES,outcome,AC50
CO[C@H]1/C=C/O[C@@]2(C)Oc3c(C)c(O)c4c(O)c(c(/C=N/N5CCN(C)CC5)c(O)c4c3C2=O)NC(=O)/C(C)=C\C=C\[C@H](C)[C@H](O)[C@@H](C)[C@@H](O)[C@@H](C)[C@H](OC(C)=O)[C@@H]1C,inactive,
CC(C)(O)c1ccc(CNC(=O)c2cccnc2Oc2ccc3nonc3c2)cc1,inactive,
CCCCCCCCCCCC[N+](C)(C)C,,28.3 µM (active)
CCCCCc1ccc(N)cc1,inactive,
CCCCOC(=O)c1ccc(O)cc1,inactive,
CCN(Cc1cccc(S(=O)(=O)O)c1)c1ccc(C(=C2C=CC(=[N+](CC)Cc3cccc(S(=O)(=O)O)c3)C=C2)c2ccccc2S(=O)(=O)[O-])cc1,inactive,
CN(C)C(=O)C1(N2CCCCC2)CCN(CC[C@@]2(c3ccc(Cl)c(Cl)c3)CN(C(=O)c3ccccc3)CCO2)CC1,,14.4 µM (active)
O=C(Nc1ccc(Cl)cc1)Nc1ccc(Cl)c(Cl)c1,,1.39 µM (active)
CN1C(=O)N(c2ccccc2Br)Cc2cnc(Nc3ccc4c(c3)OCC(CO)O4)nc21 (stereo not given),,28.5 µM (active)
CCO[Si](CCCNC(N)=O)(OCC)OCC,inactive,
O=CCCCC=O,,33.5 µM (active)
Cc1occc1C(=O)Nc1ccc(C(=O)N2CCC(F)(F)/C(=C\C(=O)N3CCC(N4CCCCC4)CC3)c3ccccc32)cc1,inactive,
Cc1cccc2ccccc12,inactive,
Cc1ccc2oc(CN(Cc3ccccc3)C(=O)Nc3c(F)cc(F)cc3F)c(-c3ccc(Cl)cc3)c2c1,inactive,
O=C1CCC(C2CCCCC2)CC1,,25.9 µM (active)
Oc1ccccc1,inactive,
O=C(O)Cn1c(=O)n(Cc2ccc(Br)cc2F)c(=O)c2ccc(Cl)cc21,inactive,
O=C(O)c1ccccc1C(=O)OCc1ccccc1,inactive,
c1ccc2ccccc2c1,inactive,
O=C(O)Cc1cc(I)c(Oc2ccc(O)c(I)c2)c(I)c1,,17.6 µM (active)

SMILES,outcome,AC50
CC1=CC(=O)/C(=C(/C)O)C(=O)O1,inactive,
Clc1cc(Cl)c2c(c1)N=C1CCCCCN1C2,inactive,
Cc1cn([C@H]2C[C@H](N=[N+]=[N-])[C@@H](CO)O2)c(=O)[nH]c1=O,inactive,
CCCCCCCCN(C)CCCCCCCC,inactive,
CC(O)CC(C)(C)O (stereo not given),inactive,
CC(C)(C)c1cc(/C=C2\SC(N)=NC2=O)cc(C(C)(C)C)c1O,,7.46 µM (active)
CC(=O)N1CCN(c2ccc(OC[C@H]3CO[C@](Cn4ccnc4)(c4ccc(Cl)cc4Cl)O3)cc2)CC1,,33.3 µM (active)
Oc1ccc2ccccc2c1,inactive,
O=C=NCCCCCCN=C=O,inactive,
CN1C(=O)CC[C@H]1c1cccnc1,inactive,
Cc1cc(F)ccc1-c1cc(N2CC[C@@H](O)[C@H]2CO)ncc1N(C)C(=O)C(C)(C)c1cc(C(F)(F)F)cc(C(F)(F)F)c1,,12.8 µM (active)
O=C1O[C@H]([C@@H](O)CO)C(O)=C1O,inactive,
Cc1ncc(CO)c(CO)c1O,inactive,
COc1ccc2cc(S(=O)(=O)N[C@H](CC(=O)N[C@H](Cc3ccc(CN4[C@H](C)CCC[C@@H]4C)cc3)C(=O)N(C)C(C)C)c3ccc4c(c3)OCO4)ccc2c1,,32.8 µM (active)
c1ccc(C[n+]2cccc3ccccc32)cc1,inactive,
O=C1c2ccccc2C(=O)N1CCc1noc(-c2ccc(CN3CCCCCC3)s2)n1,inactive,
CCN(Cc1cccnc1)C(=O)c1cccc(Cl)c1[C@]1(C)C(=O)N(Cc2ccc(OC)cc2OC)c2ccc(Cl)cc21,inactive,
O=c1c(-c2ccc(O)cc2)coc2cc(O)cc(O)c12,inactive,
CCCCCCCC[Si](OCC)(OCC)OCC,inactive,
CC[C@H](NC(=O)c1cc(F)ccc1NS(=O)(=O)c1cccc2cccnc12)c1ccccc1,inactive,
